# Assay results as given in PubChem BioAssay (NCATS).
# Records with an inconclusive call do not appear. Calls of active or inactive are those of the source. Calls follow the shape of the dose curve; as a rule, active = well fitted inhibition curve with a large enough effect; inconclusive = small, poorly fitted or top-dose-only effect; inactive = flat fitted curve, though single readings scatter.
# Assay: BET inhibitor-based combinations targeting novel dependencies in MECOM-rearranged (r) AML: AML-194 cell line (AID 2202237; also: nearly all actives have a fitted effect of over 40% in size)
# Conditions: AML-194 (MECOM-r AML) viability, CellTiter-Glo, 48 h; series mostly up to 46 µM
# Procedure, shortened: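 Each compound was tested at eleven concentrations on cells seeded at 500/well. After two days' incubation, ATP-based luminescence reported viability; responses relative to DMSO and blank wells yielded AUC and cell-line-centred Z-AUC.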
# Potency is read from the fitted curve at half-maximal effect.
row,SMILES,Potency
1,Cc1ccc(C(N)=O)cc1Nc1nccc(-c2cn(C(C)C)c3cnccc23)n1,8330 nM (active)
2,O=C1CCC[C@@H]2[C@H]3CCC[N+]4([O-])CCC[C@@H](CN12)[C@@H]34 (stereo partly drawn),inactive
3,CCS(=O)(=O)c1cccc(-c2cc(C(=O)NC3CCN(C)CC3)c(C)c3[nH]c4ncc(C)cc4c23)c1,2630 nM (active)
4,N#CN1CCC[C@@H](n2nc(-c3ccc(Oc4ccc(F)cc4F)cc3)c(C(N)=O)c2N)C1,inactive
5,FC(F)(F)c1ccc(Nc2nc(-c3c(C(F)(F)F)nc4ccccn34)cs2)cc1,332 nM (active)
6,COc1nc(-c2ccc3c(c2)OCO3)n(-c2ccc(NC(=O)CSc3ccccc3)cc2)n1,inactive
7,CC1(C)[C@@H](O)CC[C@]2(C)[C@H]3C(=O)C=C4[C@@H]5C[C@@](C)(C(=O)O)CC[C@]5(C)CC[C@@]4(C)[C@]3(C)CC[C@@H]12,inactive
8,Cc1[nH]c2ccc(F)cc2c1-c1nc2c3cccnc3c3ncccc3c2[nH]1,762 nM (active)
9,O=C(NCCCNC(=O)c1ccc[nH]c1=O)c1cc(-c2ccccc2)on1,14800 nM (active)
10,O=C(C1CC1)N1CC[C@@H](Cc2n[nH]c(=O)n2-c2ccc(-c3ccc4occc4c3)cc2)C1,inactive
11,COCCOc1ccc2c(c1)ncn2-c1ccc2cccc(N3CCC(N)CC3)c2n1,2350 nM (active)
12,Fc1ccc(-c2nc(-c3ccccc3F)[nH]c2-c2ccncc2)cc1,inactive
13,COc1cc2c(Oc3ccc4[nH]c(C)cc4c3F)ncnc2cc1OCCCN1CCCC1,10500 nM (active)
